RORg inh: qHTS for inhibitors of ROR gamma transcriptional activity; Drosophila S2 Gal4-RORgamma UAS-luciferase reporter, 20 h; Potency, µM (titrated, usually from 53.6 µM), for inactives: at the top dose activity change, negative = inhibition, usual class: inhibitors; Nuclear receptor ROR-gamma (Mus musculus), P51450; AID 2551, 2010; 310,000 tested, 5.4% active; further: on the % scale 0 is the no-effect control and ±100 the full control effect; nearly all actives have a fitted effect of over 60% in size
Target sequence (P51450 whole entry, looked up, the tested form may be a part): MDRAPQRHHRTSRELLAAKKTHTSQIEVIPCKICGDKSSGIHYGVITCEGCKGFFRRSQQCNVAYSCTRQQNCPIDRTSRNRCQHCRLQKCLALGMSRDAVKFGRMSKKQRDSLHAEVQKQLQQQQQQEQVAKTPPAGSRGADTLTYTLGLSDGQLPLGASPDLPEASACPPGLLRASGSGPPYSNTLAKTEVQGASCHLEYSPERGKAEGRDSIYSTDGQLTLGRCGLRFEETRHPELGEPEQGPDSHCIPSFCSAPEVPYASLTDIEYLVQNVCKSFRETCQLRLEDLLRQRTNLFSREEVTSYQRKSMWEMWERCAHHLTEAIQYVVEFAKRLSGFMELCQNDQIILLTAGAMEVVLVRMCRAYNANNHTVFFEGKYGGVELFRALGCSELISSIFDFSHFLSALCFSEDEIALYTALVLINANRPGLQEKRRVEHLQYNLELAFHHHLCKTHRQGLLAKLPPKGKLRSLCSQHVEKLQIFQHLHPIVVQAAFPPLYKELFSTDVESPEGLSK
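Schneider cells (Drosophila), stable Gal4 DBD–ROR gamma + UAS-luc; 1 hr cmpd preincubation; Cu2+ induction 700 uM final; 20 hr ambient; luminescence.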
MCF10A rerep: A quantitative high throughput screen for small molecules that induce DNA re-replication in MCF 10a normal breast cells. MCF 10A DNA re-replication, Hoechst nuclear intensity, 48 h. Potency, µM (doses to about 46.1 µM), without a hit: at the highest dose activity, positive = re-replication, hits mostly activators. 350,000 tested, 2.9% active; further: % of control where 0% means no effect; nearly all actives have a fitted effect of over 50% in size
Gal4-VP16 FLuc: VP16 counterscreen qHTS for inhibitors of ROR gamma transcriptional activity; Drosophila S2 Gal4-VP16 UAS-luciferase, luminescence, 20 h; Potency, µM (series often up to 53.6 µM), for inactives: at the highest dose activity, negative = inhibition, usual class: inhibitors; 310,000 tested, 3.5% active;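 further: Gal4-VP16 expression switched on by copper sulfate through the metallothionein promoter; on the % scale 0 is the no-effect control and ±100 the full control effect; nearly all actives have a fitted effect of over 50% in size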
KB-3-1 tox: qHTS assay for MDR1-selective chemotherapeutics: Primary screen using the parental adenocarcinoma cell KB-3-1 | KB-3-1 viability, CellTiter-Glo ATP luminescence, 72 h | Potency, µM (doses to about 46.1 µM), actives largely listed as cytotoxic | 400,000 tested, 1.4% active | AID 1347075, 2019; further: on the % scale 0 is the no-effect control and ±100 the full control effect; nearly all actives have a fitted effect of over 60% in size
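Parental KB-3-1 viability, qHTS format: 72 h compound exposure, 37 °C; CellTiter-Glo; media-only wells and DMSO plates as controls; concentration-effect fits on corrected data.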
SW480 rerep: A quantitative high throughput screen for small molecules that induce DNA re-replication in SW480 colon adenocarcinoma cells | AID 624297, 2012 | 340,000 tested, 1.8% active | Potency, µM (doses to about 46.1 µM), without a hit: top-dose re-replication activation, actives largely listed as activators | SW480 DNA re-replication, Hoechst DNA content imaging, 48 h; further: % of control where 0% means no effect; nearly all actives have a fitted effect of over 55% in size
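Hoechst fluorescence of nuclei (405 nm excitation, 500-530 nm emission) measured by plate-scanning imager after 48 hr compound exposure at 37 C; re-replication scored as increased number of nuclei with elevated intensity.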
KB-V1 MDR tox: qHTS assay for MDR1-selective chemotherapeutics: Primary screen using the drug-selected MDR subline cells KB-V1; KB-V1 MDR cells viability, CellTiter-Glo, 72 h; Potency, µM (series often up to 46.1 µM), most hits filed as cytotoxic; AID 1347076, 2019; 400,000 tested, 3.4% active; further: on the % scale 0 is the no-effect control and ±100 the full control effect; nearly all actives have a fitted effect of over 60% in size
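Cytotoxicity via CellTiter-Glo luminescence after 72 h compound exposure at 37 degrees C. Cells: drug-selected KB-V1 line, DMEM phenol-red free plus 10% FBS. Compounds tested at multiple concentrations; normalized data fitted to concentration-effect curves.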
The depositor's hits bear a star; i = inactive; ? = inconclusive; . = not tested or not shown; [ ] = remark or other dose. The list is not random: actives were taken first. Their share in the collection is about 10%. The call rests on the fitted dose curve; in most records, active means well fitted curve in the direction sought with a large enough effect; inconclusive means small, poorly fitted or top-dose-only effect, or another doubt; inactive means no such curve, though single readings can be large; an effect the other way counts as inactive or inconclusive. Potency means the concentration at half of the fitted maximal effect.

SMILES	RORg inh	MCF10A rerep	Gal4-VP16 FLuc	KB-3-1 tox	SW480 rerep	KB-V1 MDR tox
O=C(/C=C/c1ccc2ccccc2n1)c1cc(Cl)ccc1O	8.8%	11.7%	3.8%	i	11.1%	i
Clc1ccc(OCCn2cnc3ccccc32)c(Cl)c1	79.9%	9.6%	-3.4%	?	-1.0%	16.4µM*
CN(c1cccc(NC(=O)CN(c2ccc(C34CC5CC(CC(C5)C3)C4)cc2)S(C)(=O)=O)c1)S(C)(=O)=O	?	5.2%	2.5%	?	-3.9%	18.4µM*
CC(C)N1CCc2c(sc(NC(=O)CCc3ccccc3)c2C(N)=O)C1	11.0%	?	7.3%	i	-93.3%	i
CC(C)c1ccc(Nc2cc(C(=O)NCCc3ccccc3)c3ccccc3n2)cc1	.	.	.	i	.	i
CCOc1ccccc1NC(=O)N1CCc2c(sc3c2CCCC3)C1c1ccccc1 (centres undefined)	.	.	.	i	.	i
C/C(=N\S(=O)(=O)c1ccc(C)cc1)N1CCN(S(=O)(=O)c2ccccc2)C1C(C)C (centres undefined)	12.4%	-0.8%	7.3%	i	6.2%	5.8µM*
COc1ccc(NC(=O)c2sc3nc4c(cc3c2N)CCCCCC4)cc1OC	.	.	.	i	.	i
Cc1ccc2c(CC(=O)Nc3c(C(=O)c4ccc(C)c(F)c4)oc4ccccc34)coc2c1	.	.	.	i	.	?
O=C(/C=C/c1ccc(Br)cc1)NC(=S)N1CCOCC1	0.708µM*	-9.7%	0.398µM*	i	4.7%	i
Cc1noc(C)c1COc1ccccc1C(=O)NNC(=O)c1ccccc1F	.	-2.2%	.	i	-5.2%	?
Cc1cc(C)c2nc(SCC(=O)Nc3ccccc3N3CCOCC3)c(C#N)cc2c1	.	1.9%	.	i	-5.9%	i
COc1ccc(NC(=S)Nc2cccnc2)c(OC)c1	-27.6%	7.4%	-3.7%	i	-3.1%	i
COc1ccccc1CCNC(=O)Cc1c(C)c2ccc(O)cc2oc1=O	.	.	.	i	.	i
Cc1ccc(SCC(=O)N2c3ccccc3Sc3ccccc32)cc1	27.8%	7.31µM*	-15.2%	i	3.3%	i
O=S(=O)(c1ccc(Cl)cc1)N1CCN=C1SCc1cccnc1	-0.4%	-1.7%	10.4%	i	-2.4%	?
Cc1cc(C(=O)N/N=C2\CC(=O)CC(C)(C)C2)c(C)n1-c1ccccc1	2.5%	20.6µM*	?	i	6.9%	?
COc1ccc2nc(Nc3nc(C)c(C(C)=O)s3)sc2c1	-3.2%	?	-3.0%	i	16.4µM*	18.4µM*
Cc1ccccc1CN1CCN(c2ccc(S(=O)(=O)N3CCCC3)cn2)CC1	.	?	.	?	4.9%	9.2µM*
Cc1cc(NC(=O)c2cc(C(C)(C)C)oc2C)no1	12.6µM*	?	-15.4%	i	1.9%	i
CCc1nc2ccccc2c(C(=O)Nc2ccc(C)cc2)c1C	-23.8%	4.9%	5.0%	i	-7.9%	i
Cc1ccc(-c2noc(CCCC(=O)N3CCOCC3)n2)cc1	-24.7%[10 µM]	8.7%	0.1%	i	1.0%	i
C/C(=N\NC(=O)C1COc2ccccc2O1)c1ccccn1 (centres undefined)	1.78µM*	18.4µM*	2.82µM*	?	13.8%	?
COc1cc(-c2cc(NC=O)c3ncc(-c4cccc(C(=O)N(C)C)c4)n3c2)cc(OC)c1OC	.	.	.	i	.	i
C=CCn1c(N)c(C(=O)OC(C)CC)c2nc3ccccc3nc21 (centres undefined)	-11.2%	-1.9%	10.8%	i	-122.6%	8.2µM*
COc1ccc(C2=NN(C(C#N)c3ccc(OC)cc3)C(c3ccccc3)C2)cc1 (centres undefined)	?	?	?	23.1µM*	9.6%	6.51µM*
CCOC(=O)C1(Cc2ccc(Cl)cc2)CCN(C(=O)CCc2ccncc2)CC1	-16.1%	19.3%	?	i	?	4.11µM*
